Experimental findings from publication PMC4336329 (PLoS ONE, 2015) are described below.

The whole screen tested about 310,000 compounds, of which about 14,000 (4.5%) showed an effect of 50% or more. Effects have a minus sign here. The sample as a whole holds a higher share of strong results than the screen did.
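Note: peak tail current of the secondary pulse compared with the same well before compound.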

The assay deals with human ether-à-go-go-related gene (hERG) potassium channel (human, UniProt Q12809). Description: primary screen, population patch clamp on CHO cells stably expressing hERG; higher = less effect of the substance.
human ether-à-go-go-related gene (hERG) potassium channel, sequence (Q12809 whole entry, looked up): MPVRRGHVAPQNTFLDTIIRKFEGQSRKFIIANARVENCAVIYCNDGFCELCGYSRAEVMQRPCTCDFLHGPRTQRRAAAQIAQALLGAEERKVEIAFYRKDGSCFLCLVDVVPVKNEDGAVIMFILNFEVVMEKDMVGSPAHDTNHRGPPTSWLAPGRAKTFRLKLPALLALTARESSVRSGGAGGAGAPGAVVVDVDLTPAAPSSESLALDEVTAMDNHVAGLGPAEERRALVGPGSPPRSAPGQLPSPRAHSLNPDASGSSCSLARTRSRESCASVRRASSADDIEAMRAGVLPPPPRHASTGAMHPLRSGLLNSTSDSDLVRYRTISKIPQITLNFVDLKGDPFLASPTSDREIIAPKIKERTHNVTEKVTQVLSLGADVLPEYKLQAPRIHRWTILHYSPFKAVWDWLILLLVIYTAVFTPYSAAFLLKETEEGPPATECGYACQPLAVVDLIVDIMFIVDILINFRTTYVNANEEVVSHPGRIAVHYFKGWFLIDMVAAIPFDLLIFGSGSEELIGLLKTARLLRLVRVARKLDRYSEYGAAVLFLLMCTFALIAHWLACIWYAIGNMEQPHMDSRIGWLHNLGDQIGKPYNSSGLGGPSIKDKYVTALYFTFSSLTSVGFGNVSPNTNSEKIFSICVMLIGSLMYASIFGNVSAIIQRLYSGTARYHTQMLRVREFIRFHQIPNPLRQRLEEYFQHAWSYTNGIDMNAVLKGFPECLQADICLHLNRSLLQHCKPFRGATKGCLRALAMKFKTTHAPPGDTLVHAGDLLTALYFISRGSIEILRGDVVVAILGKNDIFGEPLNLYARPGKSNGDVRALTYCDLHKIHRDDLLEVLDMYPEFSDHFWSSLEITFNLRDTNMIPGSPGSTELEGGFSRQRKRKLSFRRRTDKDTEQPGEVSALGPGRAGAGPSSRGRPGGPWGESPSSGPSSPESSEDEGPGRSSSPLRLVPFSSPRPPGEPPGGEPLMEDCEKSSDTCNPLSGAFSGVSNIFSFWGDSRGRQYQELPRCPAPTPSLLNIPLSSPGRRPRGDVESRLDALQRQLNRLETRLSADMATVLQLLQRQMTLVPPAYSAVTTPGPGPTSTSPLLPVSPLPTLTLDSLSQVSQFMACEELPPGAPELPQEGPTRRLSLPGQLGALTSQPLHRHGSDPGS
In the case of `O=C(c1ccc2nc3ccc(Cl)cc3c(=O)n2c1)N1CCOCC1`, the “hERG current change (%, negative = inhibition) at 10uM” value is on record as -55.3%.
On to `CCOc1ccccc1-n1c(SCC(=O)Nc2nccs2)nnc1-c1ccoc1C`, for which the “hERG current change (%, negative = inhibition) at 10uM” value was determined as -5.08%.
On to `CNC(=O)CCn1nc(-c2ccc(C)cc2)c2ccccc2c1=O`, for which the “hERG current change (%, negative = inhibition) at 10uM” value is on record as -8.28%.
As for `CCOC(=O)c1ccccc1NC(=O)c1c(F)c(F)c(F)c(F)c1F`, the “hERG current change (%, negative = inhibition) at 10uM” value is reported as 10.2%.
For `Cc1nnc(N2CCC(C(=O)N3CCCCCC3)CC2)c2nn(-c3ccc(Cl)cc3)c(C)c12`, the “hERG current change (%, negative = inhibition) at 10uM” value is reported as -65.2%.
As for `Cc1ccc2nc3c(cc(C(=O)NCCc4ccccc4)c(=N)n3CCN3CCOCC3)c(=O)n2c1`, the figure is -76.7%; as for `COc1ccc(CCNC(=O)C2CC2)cc1OC`, -18.3%.
Take `Cc1nnc(SCc2ccc(Cl)cc2)nc1/C=C/N(C)C`: the “hERG current change (%, negative = inhibition) at 10uM” value is on record as -72.6%.
With `COc1ccccc1N1CCN(C(=O)CSc2nc3ccccc3c(=O)n2CC2CCCO2)CC1` (centres unmarked), the “hERG current change (%, negative = inhibition) at 10uM” value is given as -67.6%.
As to `COc1ccc(OC)c(N2C(=O)NC(=O)C(CCc3ccncc3)(CCc3ccncc3)C2=O)c1`, the “hERG current change (%, negative = inhibition) at 10uM” value is on record as -41.2%.
For the molecule `O=C(c1ccc(Cl)cc1Cl)N1CCC(C(=O)N2CCOCC2)CC1`, the “hERG current change (%, negative = inhibition) at 10uM” value is reported as 9.99%.
As for `CC(C)CNc1nc(Oc2ccc(=O)[nH]n2)nc(N(C)C)n1`, the “hERG current change (%, negative = inhibition) at 10uM” value amounted to 8.46%.
Regarding `COc1cc(Br)cc(Br)c1OCC(=O)N/N=C/c1c(C)n(C)n(-c2ccccc2)c1=O`, the “hERG current change (%, negative = inhibition) at 10uM” value was -23.1%.
In the case of `COc1ccc(CCn2c(-c3ccc(OC)cc3)nc3c(c(=O)c4ccccc4n3C)c2=O)cc1`, the “hERG current change (%, negative = inhibition) at 10uM” value is listed as 11.4%.
In the case of `CCn1nc(C)c(CNC(=O)Nc2ccccc2C(=O)OC)c1C`, the “hERG current change (%, negative = inhibition) at 10uM” value was 13.5%.
As for `CCOC(=O)CSc1nnc2n1C(C)(C)Cc1ccccc1-2`, the “hERG current change (%, negative = inhibition) at 10uM” value is -4.66%.
As to `Cc1onc(-c2ccccc2Cl)c1C(=O)OCc1nnc(-c2ccccc2)o1`, the “hERG current change (%, negative = inhibition) at 10uM” value came to -16.7%.
As to `CCCCC(=O)Nc1ncc2c(n1)CC(C)(C)CC2=O`, the “hERG current change (%, negative = inhibition) at 10uM” value is on record as -5.63%.
Then `CN(Cc1nccs1)C(=O)c1ccc(OC2CCN(Cc3ccccn3)CC2)cc1`, with -11.5%.
Consider `CC[C@@H](C)[C@H](NC(=O)OC(C)(C)C)c1nnc(S(=O)(=O)Cc2cc(C)ccc2C)o1`, for which the “hERG current change (%, negative = inhibition) at 10uM” value turned out to be 4.09%.
For the molecule `O=C(CN1CCN(Cc2ccccc2)CC1)Nc1ccc(N2CCOCC2)cc1`, the “hERG current change (%, negative = inhibition) at 10uM” value was -3.67%.
Take `COCCn1c(=NC(=O)CN2C(=O)CCC2=O)sc2cc(S(N)(=O)=O)ccc21`: the “hERG current change (%, negative = inhibition) at 10uM” value is on record as -9.48%.
As for `NC(=O)CN1C2CCC1CC(NC(=O)C1CC1)C2` (centres unmarked), the “hERG current change (%, negative = inhibition) at 10uM” value was 14.7%.
With `O=C(CN1CCN(Cc2ccccc2)CC1)N/N=C\C=C/c1ccco1`, the “hERG current change (%, negative = inhibition) at 10uM” value is -26.9%.
In the case of `COc1ccc(-c2csc(NC(=O)CSc3nc(C)nc4sc(C(=O)O)c(C)c34)n2)cc1`, the “hERG current change (%, negative = inhibition) at 10uM” value is given as 11.9%.
Regarding `Oc1cccc(/C=N/Nc2ccc(Cl)nn2)c1O`, the “hERG current change (%, negative = inhibition) at 10uM” value is 8.72%.
On to `O=C(NC(Cc1c[nH]c2ccccc12)C(=O)O)c1ccccc1` (centres unmarked), for which the “hERG current change (%, negative = inhibition) at 10uM” value is 1.22%.
Regarding `CCCn1c(NC(=O)C2CCN(S(=O)(=O)c3cccs3)CC2)nc2ccccc21`, the “hERG current change (%, negative = inhibition) at 10uM” value was -68.8%.
As to `CCOC(=O)N1CCC(NC(=O)CS(=O)(=O)Cc2nc(-c3cccc(OC)c3)oc2C)CC1`, the “hERG current change (%, negative = inhibition) at 10uM” value was -54.2%.
For `O=c1c[n+]([O-])c2ccccc2n1OCc1ccccn1`, the “hERG current change (%, negative = inhibition) at 10uM” value is given as 18.9%.
Then `O=C(Cc1csc(NC(=O)Nc2ccc(Cl)cc2)n1)NCc1cccnc1`, with -50.8%; and `Cc1ccc(C2=NN(CCC(=O)N3CCC4(CC3)OCCO4)C(=O)CC2)cc1`, with -57.5%.
On to `Cc1ccc(N(CC(=O)NC2CCCCC2)C(=O)c2ccc(C)s2)cc1`, for which the “hERG current change (%, negative = inhibition) at 10uM” value stood at -11.2%.
In the case of `Cc1cc(C)c(C)c(S(=O)(=O)N2CCC(C(=O)Nc3ccccc3N3CCOCC3)CC2)c1C`, the “hERG current change (%, negative = inhibition) at 10uM” value is given as -8.54%.
Regarding `CCCCCCCNC(=O)C1(CC2CC(c3cccc(Br)c3)=NO2)CCN(C(=O)c2cc(OCC)c(OCC)c(OCC)c2)CC1` (centres unmarked), the “hERG current change (%, negative = inhibition) at 10uM” value is 4.79%.
On to `CCCc1nc(SCc2ccccc2Cl)n[nH]1`, for which the “hERG current change (%, negative = inhibition) at 10uM” value is recorded as 10.7%.
Then `CCCN1C(=O)c2ccccc2NC1c1ccc(C)cc1` (centres unmarked), with -4.35%; and `COc1ccc(Cl)cc1C(=O)NCCCN1CCOCC1`, with 9.16%; and `COc1ccc(C(=O)N2CCC(C(=O)Nc3ccc4c(c3)OCO4)CC2)cc1`, with -79.9%.
For `CC1CN(Cc2cc(=O)oc3cc(O)ccc23)CC(C)O1` (centres unmarked), the “hERG current change (%, negative = inhibition) at 10uM” value is -23.3%.
`N#Cc1cc(Cl)c(NCC2CCCO2)cc1C#N` (centres unmarked): the “hERG current change (%, negative = inhibition) at 10uM” value is 7.45%.
